PubChem BioAssay AID1211 (NMMLSC, 2008)
The source made the active and inactive calls. No rule for the calls is given here.

Molecular target: Estrogen receptor (Homo sapiens) (UniProt P03372)
Assay: displacement of fluorescent estrogen from ERalpha – cell-based, Cos7 ERalpha-GFP, flow cytometry, primary screen (AID 1211);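 also: 0% = DMSO vehicle wells and 100% = no E2-Alexa633 signal left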
Conditions: fluorescent ligand competition, stronger effect = higher value

Sequence of Estrogen receptor (Homo sapiens) (P03372 whole entry, looked up): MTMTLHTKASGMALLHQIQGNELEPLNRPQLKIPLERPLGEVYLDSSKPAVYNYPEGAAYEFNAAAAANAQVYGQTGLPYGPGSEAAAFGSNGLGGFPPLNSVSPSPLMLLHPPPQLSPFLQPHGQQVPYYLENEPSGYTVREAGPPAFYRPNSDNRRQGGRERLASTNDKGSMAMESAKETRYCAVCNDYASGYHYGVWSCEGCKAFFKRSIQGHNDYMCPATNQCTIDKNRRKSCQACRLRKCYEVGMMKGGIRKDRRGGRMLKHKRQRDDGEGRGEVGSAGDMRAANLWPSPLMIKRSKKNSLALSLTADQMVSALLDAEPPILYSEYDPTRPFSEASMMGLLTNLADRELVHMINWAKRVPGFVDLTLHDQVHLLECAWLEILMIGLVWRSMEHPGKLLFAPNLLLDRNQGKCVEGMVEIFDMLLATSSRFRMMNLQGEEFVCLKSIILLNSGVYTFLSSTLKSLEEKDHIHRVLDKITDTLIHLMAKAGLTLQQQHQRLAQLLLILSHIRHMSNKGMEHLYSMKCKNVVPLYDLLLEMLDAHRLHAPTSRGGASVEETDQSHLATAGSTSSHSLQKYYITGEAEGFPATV

Cc1ccc(N=Cc2c(O)n(-c3ccc4c(c3)OCO4)c(=O)c3ccccc23)cc1
inhibition of ligand binding (at 10 µM): 49% (inactive) | inhibition of ligand binding (binding inhibition, at 0.1 µM): 19%

CN(c1ccccc1C(=O)O)S(=O)(=O)c1ccc2c3c(cccc13)C(=O)N2
inhibition of ligand binding (at 10 µM): 40% (inactive) | inhibition of ligand binding (binding inhibition, at 0.1 µM): 12%

COc1ccc(C2Nc3ccccc3C(=O)N2c2ccc(C)cc2)cc1COc1ccccn1 (stereo not given)
inhibition of ligand binding (at 10 µM): 27% (inactive) | inhibition of ligand binding (binding inhibition, at 0.1 µM): 11%

COc1ccc(-c2ccc(-c3noc(-c4cccs4)n3)c(OC)n2)cc1
inhibition of ligand binding (at 10 µM): 24% (inactive) | inhibition of ligand binding (binding inhibition, at 0.1 µM): 54%

c1ccc(-c2nnc3sc(Cc4cccs4)nn23)cc1
inhibition of ligand binding (at 10 µM): 28% (inactive) | inhibition of ligand binding (binding inhibition, at 0.1 µM): 13%

CC(=O)c1sc2nc(SCC(=O)N3CCCCC3)[nH]c(=O)c2c1C
inhibition of ligand binding (at 10 µM): 33% (inactive) | inhibition of ligand binding (binding inhibition, at 0.1 µM): 30%

Oc1ccc(/C=N/n2c(-c3ccco3)csc2=Nc2cccnc2)c(O)c1
inhibition of ligand binding (at 10 µM): 49% (inactive) | inhibition of ligand binding (binding inhibition, at 0.1 µM): 21%

O=C1C2CC=C(Cl)CC2C(=O)N1CCCCCCN1C(=O)C2CC=C(Cl)CC2C1=O (stereo not given)
inhibition of ligand binding (at 10 µM): 36% (inactive) | inhibition of ligand binding (binding inhibition, at 0.1 µM): 34%

C/C(N)=C(/C#N)C(=O)CSc1nnc(Nc2cccc(C)c2C)s1
inhibition of ligand binding (at 10 µM): 32% (inactive) | inhibition of ligand binding (binding inhibition, at 0.1 µM): 16%

Cc1nn2cc(-c3ccc(N)cc3)nc2s1
inhibition of ligand binding (at 10 µM): 28% (inactive) | inhibition of ligand binding (binding inhibition, at 0.1 µM): 53%

CN(C)S(=O)(=O)N(CC(=O)N(Cc1ccccc1)Cc1ccccc1)c1ccccc1
inhibition of ligand binding (at 10 µM): 23% (inactive) | inhibition of ligand binding (binding inhibition, at 0.1 µM): 24%

NC(=O)c1ccsc1NC(=O)COC(=O)Cc1ccsc1
inhibition of ligand binding (at 10 µM): 37% (inactive) | inhibition of ligand binding (binding inhibition, at 0.1 µM): 29%

CN=c1scc(C)n1/N=C/c1ccc(O)cc1O
inhibition of ligand binding (at 10 µM): 0% (inactive) | inhibition of ligand binding (binding inhibition, at 0.1 µM): 3%

Oc1ccc(-c2nnc(-c3ccccc3)c(-c3ccccc3)n2)cc1
inhibition of ligand binding (at 10 µM): 47% (inactive) | inhibition of ligand binding (binding inhibition, at 0.1 µM): 51%

Oc1ccc(-c2cn3c(n2)SCC3)cc1O
inhibition of ligand binding (at 10 µM): 19% (inactive) | inhibition of ligand binding (binding inhibition, at 0.1 µM): 28%

CCOc1cccc2cc(-c3nnc(NCc4ccco4)s3)c(=O)oc12
inhibition of ligand binding (at 10 µM): 47% (inactive) | inhibition of ligand binding (binding inhibition, at 0.1 µM): 61%

Cc1cs/c(=N\N=C\c2ccc(O)cc2)n1Cc1ccco1
inhibition of ligand binding (at 10 µM): 51% (inactive) | inhibition of ligand binding (binding inhibition, at 0.1 µM): 55%

Cc1nc2sccn2c1-c1nc(-c2cc3ccccc3o2)cs1
inhibition of ligand binding (at 10 µM): 4% (inactive) | inhibition of ligand binding (binding inhibition, at 0.1 µM): 22%

COc1cc2c(cc1O)CC[n+]1cc3c(OC)c(OC)ccc3cc1-2
inhibition of ligand binding (at 10 µM): 46% (inactive) | inhibition of ligand binding (binding inhibition, at 0.1 µM): 9%

Cc1cc(C(=O)CSc2nnc(-c3ccccc3F)o2)c(C)n1Cc1cccs1
inhibition of ligand binding (at 10 µM): 69% (active) | inhibition of ligand binding (binding inhibition, at 0.1 µM): 16%

CCOc1ccc(N=C2NC(=O)S/C2=C\c2ccc(OC)cc2)cc1
inhibition of ligand binding (at 10 µM): 39% (inactive) | inhibition of ligand binding (binding inhibition, at 0.1 µM): 26%

CC(=O)c1ccc(NC(=S)N2CCCC(CO)C2)cc1 (stereo not given)
inhibition of ligand binding (at 10 µM): 13% (inactive) | inhibition of ligand binding (binding inhibition, at 0.1 µM): 1%

O=C(O)c1ccc(NS(=O)(=O)c2ccc3c(c2)C2C=CCC2C(c2ccccc2F)N3)cc1 (stereo not given)
inhibition of ligand binding (at 10 µM): 62% (inactive) | inhibition of ligand binding (binding inhibition, at 0.1 µM): 5%

O=C(C1c2ccccc2C(=O)N2CCc3ccccc3C12)N1CCN(Cc2ccccc2)CC1 (stereo not given)
inhibition of ligand binding (at 10 µM): 41% (inactive) | inhibition of ligand binding (binding inhibition, at 0.1 µM): 12%

Cc1ccc(C(=O)Nc2nc(-c3cccnc3)cs2)o1
inhibition of ligand binding (at 10 µM): 29% (inactive) | inhibition of ligand binding (binding inhibition, at 0.1 µM): 20%

CCCOc1ccc(-c2nn(-c3ccccc3)cc2/C=C2\SC(N)=NC2=O)cc1
inhibition of ligand binding (at 10 µM): 50% (inactive) | inhibition of ligand binding (binding inhibition, at 0.1 µM): 13%

Cc1noc(C)c1COc1ccc(C(=O)OCC(=O)N2c3ccccc3NC(=O)C2(C)C)cc1
inhibition of ligand binding (at 10 µM): 59% (inactive) | inhibition of ligand binding (binding inhibition, at 0.1 µM): 16%

COc1ccc2c(c1OC)C(=O)N1N=C(c3ccc(O)cc3)CC21 (stereo not given)
inhibition of ligand binding (at 10 µM): 0% (inactive) | inhibition of ligand binding (binding inhibition, at 0.1 µM): 30%

Cc1snc2sc(C(=O)c3ccc(Br)cc3)c(N)c12
inhibition of ligand binding (at 10 µM): 48% (inactive) | inhibition of ligand binding (binding inhibition, at 0.1 µM): 29%

O=C(NCc1ccco1)c1cc2c(s1)CSC2
inhibition of ligand binding (at 10 µM): 24% (inactive) | inhibition of ligand binding (binding inhibition, at 0.1 µM): 25%

O=C(Cc1cccs1)Nc1nncs1
inhibition of ligand binding (at 10 µM): 33% (inactive) | inhibition of ligand binding (binding inhibition, at 0.1 µM): 13%

O=S(=O)(NCC(O)COCc1ccco1)c1cccs1 (stereo not given)
inhibition of ligand binding (at 10 µM): 7% (inactive) | inhibition of ligand binding (binding inhibition, at 0.1 µM): 4%

CCCC1Nc2ccc(C(=O)O)cc2C2C=CCC12 (stereo not given)
inhibition of ligand binding (at 10 µM): 22% (inactive) | inhibition of ligand binding (binding inhibition, at 0.1 µM): 64%

Nc1ccc(-c2nc3ccc(C(=O)O)cc3s2)cc1
inhibition of ligand binding (at 10 µM): 0% (inactive) | inhibition of ligand binding (binding inhibition, at 0.1 µM): 42%

c1coc(-c2nnc3sc(Cc4cccs4)nn23)c1
inhibition of ligand binding (at 10 µM): 24% (inactive) | inhibition of ligand binding (binding inhibition, at 0.1 µM): 14%

CCOc1ccccc1N1CSC2=C(C#N)C(c3c(OC)ccc4ccccc34)CC(=O)N2C1 (stereo not given)
inhibition of ligand binding (at 10 µM): 19% (inactive) | inhibition of ligand binding (binding inhibition, at 0.1 µM): 17%

CN1CCc2cccc3c2[C@@H]1Cc1ccc(O)c(O)c1-3
inhibition of ligand binding (at 10 µM): 42% (inactive) | inhibition of ligand binding (binding inhibition, at 0.1 µM): 6%

O=c1oc2c(O)c(O)cc3c(=O)oc4c(O)c(O)cc1c4c23
inhibition of ligand binding (at 10 µM): 0% (inactive) | inhibition of ligand binding (binding inhibition, at 0.1 µM): 4%

Cc1nc2ccc(C(=O)O)cc2[nH]1
inhibition of ligand binding (at 10 µM): 55% (inactive) | inhibition of ligand binding (binding inhibition, at 0.1 µM): 52%

O=S(=O)(Nc1ncnc2sc3c(c12)CCC3)c1ccc2ccccc2c1
inhibition of ligand binding (at 10 µM): 28% (inactive) | inhibition of ligand binding (binding inhibition, at 0.1 µM): 37%

O=C(CSc1nc2ccccc2c(=O)[nH]1)c1ccc(O)c(O)c1
inhibition of ligand binding (at 10 µM): 14% (inactive) | inhibition of ligand binding (binding inhibition, at 0.1 µM): 5%

NC(=O)c1c(NC(=O)c2cccs2)sc2c1CCCCCC2
inhibition of ligand binding (at 10 µM): 0% (inactive) | inhibition of ligand binding (binding inhibition, at 0.1 µM): 22%

Cn1c(SCC(=O)Nc2sccc2C#N)nnc1-c1ccccc1
inhibition of ligand binding (at 10 µM): 17% (inactive) | inhibition of ligand binding (binding inhibition, at 0.1 µM): 24%

C/C(N)=C(/C#N)C(=O)CSc1nnc(Nc2ccccc2C)s1
inhibition of ligand binding (at 10 µM): 48% (inactive) | inhibition of ligand binding (binding inhibition, at 0.1 µM): 18%

COc1ccccc1-c1nnc2n1N=C(c1ccc(O)c(O)c1)CS2
inhibition of ligand binding (at 10 µM): 46% (inactive) | inhibition of ligand binding (binding inhibition, at 0.1 µM): 10%

CN(CC(=O)NC(=O)NCc1ccco1)Cc1nc2ccccc2c(=O)[nH]1
inhibition of ligand binding (at 10 µM): 17% (inactive) | inhibition of ligand binding (binding inhibition, at 0.1 µM): 64%

Oc1cccc(-c2nc3ccc4ccccc4c3c3c2CCC3)c1
inhibition of ligand binding (at 10 µM): 33% (inactive) | inhibition of ligand binding (binding inhibition, at 0.1 µM): 21%

C/C=C(/C(=C/C)c1ccc(O)cc1)c1ccc(O)cc1
inhibition of ligand binding (at 10 µM): 76% (active) | inhibition of ligand binding (binding inhibition, at 0.1 µM): 87%

COc1ccc(C(N)CCc2ccc(C)o2)cc1 (stereo not given)
inhibition of ligand binding (at 10 µM): 30% (inactive) | inhibition of ligand binding (binding inhibition, at 0.1 µM): 39%

CC1(C)CC(=O)C2=C(C1)OC(c1ccc(O)cc1)C(C#N)=C2N (stereo not given)
inhibition of ligand binding (at 10 µM): 34% (inactive) | inhibition of ligand binding (binding inhibition, at 0.1 µM): 5%

O=C(O)c1cc(-c2ccco2)nc2ccc(Br)cc12
inhibition of ligand binding (at 10 µM): 21% (inactive) | inhibition of ligand binding (binding inhibition, at 0.1 µM): 39%

CCN(CC)c1ccc2c(c1)oc(=O)c1c(Cl)cc(=O)oc12
inhibition of ligand binding (at 10 µM): 23% (inactive) | inhibition of ligand binding (binding inhibition, at 0.1 µM): 4%

COc1ccc2c(c1)c(=O)oc1cc(OCC(=O)N3CCC(C)CC3)ccc12
inhibition of ligand binding (at 10 µM): 0% (inactive) | inhibition of ligand binding (binding inhibition, at 0.1 µM): 26%

COCCNC(=O)c1c(N)n(/N=C/c2cccs2)c2nc3ccccc3nc12
inhibition of ligand binding (at 10 µM): 41% (inactive) | inhibition of ligand binding (binding inhibition, at 0.1 µM): 6%

O=C(Cc1cccs1)Nc1ccc(S(=O)(=O)Nc2ncccn2)cc1
inhibition of ligand binding (at 10 µM): 15% (active) | inhibition of ligand binding (binding inhibition, at 0.1 µM): 87%

O=C(CNc1ccccc1)N/N=C/c1cn(-c2ccccc2)nc1-c1ccccc1
inhibition of ligand binding (at 10 µM): 28% (inactive) | inhibition of ligand binding (binding inhibition, at 0.1 µM): 52%

C/C(=N\Nc1ccc([N+](=O)[O-])cc1)c1cccc(N)c1
inhibition of ligand binding (at 10 µM): 4% (inactive) | inhibition of ligand binding (binding inhibition, at 0.1 µM): 35%

CCN1CCN(Cc2c(O)c(Cl)cc3c(C)cc(=O)oc23)CC1
inhibition of ligand binding (at 10 µM): 31% (inactive) | inhibition of ligand binding (binding inhibition, at 0.1 µM): 28%

Cc1cc(C)n2nc(SCc3cc(=O)oc4cc(O)ccc34)nc2n1
inhibition of ligand binding (at 10 µM): 49% (inactive) | inhibition of ligand binding (binding inhibition, at 0.1 µM): 5%

O=c1cc(-c2ccc(O)c(O)c2)oc2c(C3O[C@H](CO)[C@@H](O)[C@H](O)[C@H]3O)c(O)cc(O)c12 (stereo not given in full)
inhibition of ligand binding (at 10 µM): 28% (inactive) | inhibition of ligand binding (binding inhibition, at 0.1 µM): 27%

Cc1ccc(C)n1-c1sccc1C(=O)O
inhibition of ligand binding (at 10 µM): 36% (inactive) | inhibition of ligand binding (binding inhibition, at 0.1 µM): 36%

COc1ccc(N2C(=O)c3ccccc3NC2c2ccc(OC)c(COc3ccccn3)c2)cc1 (stereo not given)
inhibition of ligand binding (at 10 µM): 0% (inactive) | inhibition of ligand binding (binding inhibition, at 0.1 µM): 22%

COc1cc(C(Nc2ccccn2)c2ccc3ccc(C)nc3c2O)cc(OC)c1O (stereo not given)
inhibition of ligand binding (at 10 µM): 54% (inactive) | inhibition of ligand binding (binding inhibition, at 0.1 µM): 16%

CCCc1nc2sc3ccccc3c(=O)c2c(=O)n1Cc1ccco1
inhibition of ligand binding (at 10 µM): 42% (inactive) | inhibition of ligand binding (binding inhibition, at 0.1 µM): 1%

CC(=O)Nc1ccc(OC(=O)CC2SC(=O)NC2=O)cc1 (stereo not given)
inhibition of ligand binding (at 10 µM): 51% (inactive) | inhibition of ligand binding (binding inhibition, at 0.1 µM): 60%
